Screening data (PubChem BioAssay)
Shown are actives, neighbours in structure and some others; about 5.2% of the full set was active somewhere.
HEK293 cAMP cs – parental HEK293 cAMP activation (counter-screen); 2.5% of 73,000 active; Potency, µM (doses to about 57.1 µM), for the others: top-dose activation, usual class: activators; parental HEK293 CNG cAMP sensor, membrane potential fluorescence; also: % of control where 0% means no effect; nearly all actives have a fitted effect of over 55% in size
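Parental HEK 293 cells stably expressing a cAMP-gated CNG channel were loaded with membrane potential dye containing 100 uM RO 20-1724 for 60 min. Compound added for 30 min; depolarization read as fluorescence intensity at 590 nm.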
FLuc inh – inhibitors of firefly luciferase. purified firefly luciferase, luminescence, 8 min. Potency, µM (series often up to 57.1 µM), inactives show at the top dose activity change, negative = inhibition, actives largely listed as inhibitors. 2.2% of 72,000 active; also: % is scaled to controls: 0 for no effect and ±100 for the full control effect; nearly all actives have a fitted effect of over 40% in size
Target sequence (P08659 whole entry, looked up): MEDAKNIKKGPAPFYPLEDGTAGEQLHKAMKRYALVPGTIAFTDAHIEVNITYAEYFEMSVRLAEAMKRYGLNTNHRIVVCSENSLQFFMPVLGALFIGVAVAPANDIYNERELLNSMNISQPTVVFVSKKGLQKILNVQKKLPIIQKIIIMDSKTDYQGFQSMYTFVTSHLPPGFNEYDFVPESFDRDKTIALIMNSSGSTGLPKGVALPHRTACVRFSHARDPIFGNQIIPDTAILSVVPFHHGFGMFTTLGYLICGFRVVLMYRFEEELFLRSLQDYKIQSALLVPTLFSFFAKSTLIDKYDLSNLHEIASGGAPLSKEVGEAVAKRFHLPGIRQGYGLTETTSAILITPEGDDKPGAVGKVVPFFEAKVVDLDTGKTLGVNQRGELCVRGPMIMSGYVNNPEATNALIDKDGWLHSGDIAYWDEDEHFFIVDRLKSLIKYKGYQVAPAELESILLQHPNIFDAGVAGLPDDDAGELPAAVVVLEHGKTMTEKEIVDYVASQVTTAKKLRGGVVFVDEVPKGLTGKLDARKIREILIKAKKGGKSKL
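Inhibition of light generation by firefly luciferase from ATP and luciferin was profiled with concentration-response curves per sample, ATP held at 10 uM within the enzyme's linear range. Plates were read by luminescence after an 8-minute ambient incubation.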
Bst PK mod – alters activity of Bacillus stearothermophilus pyruvate kinase; purified pyruvate kinase, luminescence ATP production; ribose 5-phosphate activator present at AC10; Potency, µM; 1.2% of 51,000 active; AID 361; in the data active = potency below about 11 µM; inconclusive = mostly about 12 µM to 25 µM;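 the screen sought inhibitors and activators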;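 also: scaled between full activation by ribose 5 phosphate and full inhibition by luteolin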
TSHR agonist – TSH receptor (human) agonism; Potency, µM (doses to about 57.1 µM), inactives show top-dose activation, actives largely listed as activators; HEK293-CNG-TSHR cells (CNG channel as cAMP sensor), membrane potential dye, cAMP; P16473; 0.48% of 73,000 active; AID 926; active = well fitted activation curve with a large enough effect in the main read-out, with a control signal flat, not every such curve was filed as active; inconclusive = small, poorly fitted or top-dose-only effect, or a change in a side signal; inactive = no such curve, though single readings can be large or run the other way; % of control where 0% means no effect;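 also: the control signal comes from parental cells without the receptor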
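HEK 293 cells stably expressing TSHR and a modified CNG channel, with CNG-only parental cells as counterscreen, were preloaded 60 min at room temperature with membrane potential dye containing 100 uM RO 20-1724. Compound exposure was 30 min, and depolarization was read as fluorescence at 590 nm.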
Active calls of the source: *; i = inactive; ? = inconclusive; . = no result given; [ ] = remark or other dose. Unless noted, calls follow the shape of the dose curve; as a rule, active = well fitted curve in the direction sought with a large enough effect; inconclusive = small, poorly fitted or top-dose-only effect, or another doubt; inactive = no such curve, though single readings can be large; an effect the other way counts as inactive or inconclusive. Potency is read from the fitted curve at half-maximal effect.

SMILES | HEK293 cAMP cs | FLuc inh | Bst PK mod | TSHR agonist
CCOC(=O)c1oc2ccc(CNCCO)c(Cl)c2c1C | 26% | 25µM* | . | 16%
Cc1cc(NC(=O)CSc2ccc(-c3nc4cc(C)c(C)cc4[nH]3)cn2)no1 | 9% | 0.32µM* | i | -8%[11.4 µM]
CC(CCc1ccco1)NC(=O)Cn1ncc2c1-c1ccccc1OC2 (stereo unspecified) | 12% | 1% | . | .
COC(=O)c1ccc(OCC(=O)c2ccc(O)cc2O)cc1 | 22% | 13µM* | . | 16%
CC1(C)CC(=O)c2cc(C(=O)N3CCCC(C)(C)C3)c(=O)n(-c3ccccc3)c2C1 | . | 3%[25.5 µM] | >26 | .
COc1cccc(C2NC(=O)NC(C)=C2C(=O)Nc2ccc(C)cc2)c1 (stereo unspecified) | 1% | -1% | . | 5%
CCOC(=O)Cc1cc(=O)[nH]c(Nc2nc3ccccc3o2)n1 | 11% | . | . | -3%
CC(=O)N1CCN(c2ccc(NC(=O)c3ccc4c(c3)OCCO4)cc2)CC1 | 5% | -15% | >57 | -4%
N#Cc1nc(-c2ccc(OCc3ccc(Cl)cc3)cc2)oc1N1CCOCC1 | 24% | 1% | >57 | 8%
COCCn1c(C)cc(C(=O)CSc2nc3ccccc3o2)c1C | ? | 7.9µM* | . | ?
O=C(CN1C(=O)CCC1=O)Nc1nc(-c2ccccn2)cs1 | 14% | -1% | . | -5%
O=C(O)c1cc(-c2ccccc2)c(N2CCOCC2)s1 | 12% | 0% | >57 | 12%
c1ccc2nc3c(nc2c1)c1ccccc1n3CCN1CCOCC1 | 21% | -7% | i | 16µM*
O=C(c1ccc2c(c1)OCO2)N1CCN(c2ccccc2)CC1 | 16µM* | 0% | >57 | ?
Cc1nn(-c2ccccc2)c2sc(C(=O)N3CCc4ccccc4C3)cc12 | 20µM* | 1% | >57 | ?
O=C1C2CC=C(Cl)CC2C(=O)N1CCc1ccccc1 (stereo unspecified) | 2% | 0% | >57 | 13%
O=C(CC1COc2ccccc2O1)Nc1ccccn1 (stereo unspecified) | 13% | -2% | >57 | 18%
CCc1ccc(-c2nc(-c3ccncc3)no2)cc1 | 30%[11.4 µM] | 5µM* | . | 19%[11.4 µM]
COc1ccccc1CNC(=O)c1ccoc1C | 21% | -1% | >57 | 15%
CC(=O)Nc1cccc(NC(=O)c2sc3ncn(CC(=O)N4CCCCC4)c(=O)c3c2C)c1 | 0% | -3% | >57 | -1%[11.4 µM]
O=C1CC(N2CCN(Cc3ccccc3)CC2)C(=O)N1c1ccccc1 (stereo unspecified) | 4% | 2% | . | 3%
Cc1cc(NC(=O)c2cc(-c3cccs3)nc3ccccc23)no1 | 16µM* | -1% | . | ?
CCCCCn1c(CN(C)Cc2ccccc2)nc2c1c(=O)n(C)c(=O)n2C | 20µM* | 1% | >57 | ?
O=C(CCS(=O)(=O)c1cccs1)Nc1ccc(C(=O)NCc2cccs2)cc1 | 2% | 0% | >57 | -3%
CCCCOc1ccccc1C1NC(=O)NC(C)=C1C(=O)OCc1ccco1 (stereo unspecified) | 14% | . | . | 26%
SMILES | HEK293 cAMP cs | FLuc inh | Bst PK mod | TSHR agonist
Cc1nc2nc(SCC(=O)NCc3ccco3)nn2c(C)c1Cc1c(F)cccc1Cl | ? | 2% | . | ?
CCOc1ccccc1N1CCN(CC(=O)Nc2nnc(CC)s2)CC1 | 15% | 2% | >57 | 1%
CCOCCn1c(N2CCN(c3ccccc3)CC2)nc2c1c(=O)n(C)c(=O)n2C | 20% | 1% | >57 | 12%
O=c1c2ccccc2c(C=Nc2ccc(Cl)cn2)c(O)n1-c1cc(Cl)ccc1N1CCOCC1 | 11% | 2% | >57 | 6%
O=C(O)[C@H]1CN(C/C=C/P(=O)(O)O)CCN1 | -9% | . | . | 2%
COc1cc2c(cc1C(F)(F)F)N(C(=O)Nc1cc(F)cc(-c3cccnc3)c1)CC2 | -18% | -3% | . | -34%
COC(=O)c1ccc(C(NC(=O)OCc2ccccc2)/C(=C/[C@@H](C)C(=O)NCc2ccccc2)c2cccnc2)cc1 (stereo partly specified) | 6% | . | . | .
C[C@@H](C(=O)N[C@@H](CO)Cc1ccccc1)[C@H]1C[C@]1(C)[C@H](NC(=O)OCc1ccccc1)c1ccccc1 | 10µM* | . | . | ?
c1ccc(Cn2nnnc2C(c2cccs2)N2CCCCCC2)cc1 (stereo unspecified) | 25µM* | 2% | >57 | ?
OCC12COC(c3ccccc3)N1C(c1ccccc1)OC2 (stereo unspecified) | 8% | 1% | >57 | 1%
O=C(Nc1nc2ccccc2s1)C1CCCO1 (stereo unspecified) | 8% | -24% | . | -1%
c1ccc2c(c1)oc1c(NCCN3CCOCC3)ncnc12 | 10% | -1% | >11 | 4%
CCCCC#Cc1nc(N)c2ncn([C@@H]3O[C@@H](C(=O)NCC)[C@H](O)[C@@H]3O)c2n1 | 2µM* | 3% | . | ?
CC(C)(C)c1ccc(-c2nc(C#N)c(NCc3ccncc3)o2)cc1 | -5% | 20µM* | . | 6%
C=CCNc1nc(N)c(C(=O)c2ccc3c(c2)OCO3)s1 | -6% | -16% | >57 | -9%
O=C(CN1CCN(S(=O)(=O)c2ccc(Br)cc2)CC1)Nc1ccccc1F | 32µM* | . | . | ?
Cc1ccc(NC(=O)CSc2nnc(Cc3cccn3C)n2-c2ccc(F)cc2)cc1 | 2% | -1% | . | 1%
O=S1(=O)CCN2C=Nc3sc4c(c3C2=N1)CCCC4 | -12% | -10% | . | -6%
NCCCCCc1nnc(SCC(=O)Nc2cccc(Cl)c2)o1 | 4% | 0% | >57 | 16µM*
CCOCCCNC(=O)CCNS(=O)(=O)c1ccc(C)cc1 | 5% | 4% | >57 | 28%
COCCn1nnnc1C(c1ccc(Cl)cc1)N1CCSCC1 (stereo unspecified) | 16µM* | 3% | >57 | ?
CCOC(=O)CN(C(=O)Cn1nnc2ccccc21)C(C(=O)NCCOC)c1ccccc1 (stereo unspecified) | 7% | 2% | >57 | -1%
COc1cccc(C(=O)Nc2ccc(C)cc2)c1 | 10% | 10µM* | ? | -45%
COc1ccc(NC(=O)N2CC3(CCN(C(=O)c4c(C)noc4C)CC3)C2)cc1 | 13µM* | 1%[11.4 µM] | . | ?
Cc1cc(N2CCN(C(c3ccccc3)c3ccc(Cl)cc3)CC2)n2ncnc2n1 (stereo unspecified) | 17% | 1% | . | 25µM*
SMILES | HEK293 cAMP cs | FLuc inh | Bst PK mod | TSHR agonist
O=C(Nc1nc(-c2ccc3c(c2)OCO3)cs1)C1CC1 | 19% | 13µM* | . | 21%
c1coc(CNc2nc(-c3ccncc3)cs2)c1 | -1% | -20% | . | -11%
COc1ccc2cnn(CCOc3ccccc3)c(=O)c2c1OC | 14% | 16µM* | . | 9%
C=CCNC(=O)C1CC(=O)N(c2ccc(C)cc2)C1 (stereo unspecified) | -7% | 0% | . | -29%
COc1ccc2oc(=N)c(C(=O)Nc3ccccc3)cc2c1 | 20% | 32µM* | 8.2* | 15%
CCN(CC)S(=O)(=O)c1ccc(-c2nnco2)cc1 | 1% | 4% | >57 | 16%
c1ccc(OCCn2c(-c3ccco3)nc3ccccc32)cc1 | 25µM* | . | . | ?
Cn1c(NC(=O)c2cc(-c3ccc4c(c3)OCO4)nc3ccccc23)cc(=O)n(C)c1=O | 0% | 2.5µM* | 4.1* | -4%
CC(C)Cn1c(SCC(=O)c2ccc(Cl)s2)nnc1-c1ccco1 | 20µM* | -27% | >57 | ?
CCC[C@@H]1C[C@@]1(CCC)C(NP(=O)(c1ccccc1)c1ccccc1)c1ccc(Cl)cc1 (stereo partly specified) | 13µM* | . | . | ?
Cc1cc2nc(SC(C)C(=O)O)[nH]c2cc1C (stereo unspecified) | 8% | 10µM* | . | 1%
CCc1ccc(-c2nnn(CCC(=O)OC)n2)cc1 | 7.9µM* | -30% | . | ?
